Reference: PubChem BioAssay (NCATS)
Results filed as inconclusive are left out. A call without a number means that no potency is given here. Active and inactive are the calls of the source. Calls follow the shape of the dose curve; as a rule, active = well fitted cell-killing curve with a large enough effect; inconclusive = small, poorly fitted or top-dose-only effect, or effect the other way; inactive = no such curve, though single readings can be large or run the other way.

Assay: Quantitative High-Throughput drug screen in 47 multiple myeloma cell lines against the NCATS MIPE library collection: OPM1_PLB cell viability assay (AID 1918989); also: nearly all actives have a fitted effect of over 40% in size
Details: CellTiter-Glo, 48 h; series mostly up to 45.8 µM
Summary of the method: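 ATP-based CellTiter-Glo luminescence after 48 h drug exposure (37 °C, 5% CO2) of 500 myeloma cells per well. DMSO-only wells set 100% viability, media-only wells 0%; MIPE 4.0 library added by pin tool.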
Potency is read from the fitted curve at half-maximal effect.

For CC1C(=O)OC2C(O)C34C5CC(C(C)(C)C)C36C(OC(=O)C6O)OC4(C(=O)O5)C12O (centres undefined), which Potency is on record?
The Potency was “inactive”.

Which Potency does the source give for C[C@@H](O)[C@H]1C(=O)N2C(C(=O)OCOC(=O)C(C)(C)C)=C(SC3CN(C4=NCCS4)C3)[C@H](C)[C@H]12 here?
The Potency was “inactive”.

With C[C@@H]1C[C@H]2[C@@H]3CCC4=CC(=O)C=C[C@]4(C)[C@@]3(F)[C@@H](O)C[C@]2(C)[C@@]1(O)C(=O)CO as the compound, how does the Potency read?
The Potency was “inactive”.

Which Potency does the source give for O=c1[nH]c(=O)n([C@H]2C[C@@H](O)[C@@H](CO)O2)cc1I here?
Its Potency is “inactive”.

Which Potency does the source give for CN1CCN2c3ncccc3Cc3ccccc3C2C1 (centres undefined) here?
The Potency was “inactive”.

Which Potency does the source give for N#CC(c1ccnc(NCCc2cccnc2)n1)c1nc2ccccc2s1 (centres undefined) here?
The Potency was 14.8 µM (active).

Which Potency does the source give for CN1CCN(c2ncc(-c3cc(Cl)cc(Cl)c3Cl)c(N)n2)CC1 here?
Its Potency is “inactive”.

With CCC[C@H](Nc1nc(-c2ccc(NC(=O)NCC)c(OC)c2)ncc1C)c1cccnc1 as the compound, how does the Potency read?
The Potency was 0.001 µM (active).

Which Potency does the source give for NS(=O)(=O)c1cc(Cl)c(Cl)c(S(N)(=O)=O)c1 here?
Its Potency is “inactive”.

Which Potency does the source give for CCN(CC)CCCCNc1nc2cc(Cl)c(Cl)cc2nc1-c1ccc(-c2cccs2)s1 here?
The Potency was 5.9 µM (active).

For CO[C@H]1/C=C\O[C@@]2(C)Oc3c(C)c(O)c4c(O)c(c(C=NN5CCN(C6CCCC6)CC5)c(O)c4c3C2=O)NC(=O)C(C)=CC=C[C@H](C)[C@H](O)[C@@H](C)[C@@H](O)[C@@H](C)[C@H](OC(C)=O)[C@H]1C, which Potency is on record?
The Potency was 0.264 µM (active).

For CC1(C)[C@H]2CC[C@]3(C)[C@@H](C(=O)C=C4[C@@H]5C[C@@](C)(C(=O)O)CC[C@]5(C)CC[C@]43C)[C@@]2(C)CC[C@@H]1O, which Potency is on record?
The Potency was “inactive”.

For CC[C@H](NC(=O)[C@H](C)NC)C(=O)N1C[C@@H](O)C[C@H]1Cc1c(-c2[nH]c3cc(F)ccc3c2C[C@H]2C[C@H](O)CN2C(=O)[C@H](CC)NC(=O)[C@H](C)NC)[nH]c2cc(F)ccc12, which Potency is on record?
Its Potency is 13.2 µM (active).

For O=C(NCCCCN1CCOCC1)c1cc2ccccc2o1, which Potency is on record?
Its Potency is “inactive”.

With Cc1[nH]c(C=C2C(=O)Nc3ccc(S(=O)(=O)N(C)c4cccc(Cl)c4)cc32)c(C)c1C(=O)N1CCN(C)CC1 as the compound, how does the Potency read?
The Potency was 9.35 µM (active).

With COc1cccc(OC)c1-c1cc(C(=O)NC2(C(=O)O)C3CC4CC(C3)CC2C4)nn1-c1ccnc2cc(Cl)ccc12 (centres undefined) as the compound, how does the Potency read?
The Potency was “inactive”.

For O=C(NC[C@H](O)CO)c1ccncc1Nc1ccc(I)cc1F, which Potency is on record?
Its Potency is 18.7 µM (active).

Which Potency does the source give for CCOC(=O)N1CCN([N+]([O-])=NOc2cc(ON=[N+]([O-])N3CCN(C(=O)OCC)CC3)c([N+](=O)[O-])cc2[N+](=O)[O-])CC1 here?
The Potency was 5.9 µM (active).

With O=C(CO)N1CCC(c2[nH]nc(-c3ccc(Cl)cc3)c2-c2ccncn2)CC1 as the compound, how does the Potency read?
The Potency was 3.32 µM (active).
